According to ChEMBL document CHEMBL3988442, “University of Dundee, Small-Polar-MMV Screening Library” (2021):

The compounds below were run against AMP-activated protein kinase, AMPK (Homo sapiens) (UniProt P54646+O43741+P54619+Q9UGJ0+Q9Y478+Q13131+Q9UGI9) (assay: AMP-dependent Kinase enzyme assay. An in vitro enzyme assay that detects ADP turnover that is directly proportional to AMPK activity. This uses naive AMPK that is activated during the assay with MK-8722). Details: 30 µM.
Type: functional
Parameters: scale not given: direction of the effect not stated beside the values

**Q.** CCCN1CCC(N2CCC(Cn3cc(C4CC4)nn3)CC2)CC1 was tested. Which Percent Effect did it give?
**A.** 2.68%

**Q.** With O=C1CC2(CCCC2)CC(=O)N1CCn1cnnc1 as the compound, how does the Percent Effect read?
**A.** 5.88%

**Q.** With COC(=O)C1CCN(C(=O)Cn2ccc(-c3ccccc3)n2)CC1 as the compound, how does the Percent Effect read?
**A.** -5.77%

**Q.** For CC(C)c1nc(CC(=O)Nc2cnccc2O)cs1, which Percent Effect is on record?
**A.** -1.17%

**Q.** Cc1ccc2nc(CN3CCCCC3CCn3cccn3)cn2c1 (stereo not drawn) was tested. Which Percent Effect did it give?
**A.** 4.05%

**Q.** CS(=O)(=O)CCC(=O)Nc1ccsc1 was tested. Which Percent Effect did it give?
**A.** -6.46%

**Q.** Which Percent Effect does the source give for COc1ccccc1CCNC(=O)CNCC1CN(C)CCO1 (stereo not drawn) here?
**A.** -4.87%

**Q.** Which Percent Effect does the source give for CCCC1COCCN1Cc1ccc(S(=O)(=O)NC)cc1 (stereo not drawn) here?
**A.** 0.167%

**Q.** CCCC1COCCN1Cc1ccc(C(=O)O)cc1 (stereo not drawn) was tested. Which Percent Effect did it give?
**A.** -3.74%

**Q.** Cc1cc(=O)n2nc(Oc3cc(Cl)cc(Cl)c3)sc2n1 was tested. Which Percent Effect did it give?
**A.** -4.19%

**Q.** For COc1c(C(=O)NC(C)Cc2ccccc2Cl)c(C)nn1C (stereo not drawn), which Percent Effect is on record?
**A.** 0.464%

**Q.** Which Percent Effect does the source give for O=C(NCCc1ccccn1)N1CCOC(c2ccccc2Cl)C1 (stereo not drawn) here?
**A.** -1.2%

**Q.** CC(C)COc1cncc(N2CCCC(CC(N)=O)C2)n1 (stereo not drawn) was tested. Which Percent Effect did it give?
**A.** 10.7%

**Q.** For CC(=O)NCC1CCCN(C(=O)Cc2c(C)noc2C)C1 (stereo not drawn), which Percent Effect is on record?
**A.** -3.15%

**Q.** For CCN(Cc1ccncc1)C1CCN(c2ccccc2)C1=O (stereo not drawn), which Percent Effect is on record?
**A.** -7.01%

**Q.** CC(C)(CN1CCC2(CCNCC2)CC1)N1CCOCC1 was tested. Which Percent Effect did it give?
**A.** 0.354%

**Q.** With CC(=O)N1CCc2nc(N(C)C)nc(NCCc3ccccc3)c2CC1 as the compound, how does the Percent Effect read?
**A.** 3.82%

**Q.** With CC1(C)CC1(C(=O)N1CC(c2cccnc2)C1)c1ccc(F)cc1 (stereo not drawn) as the compound, how does the Percent Effect read?
**A.** 3.87%
